{
  "source": "PubChem BioAssay (NCATS)",
  "note": "Results filed as inconclusive are left out. Where a call stands in place of a potency, no number is given. Activity calls are given as the source filed them. Calls follow the shape of the dose curve; as a rule, active = well fitted cell-killing curve with a large enough effect; inconclusive = small, poorly fitted or top-dose-only effect; inactive = flat fitted curve, though single readings scatter. Potency is read from the fitted curve at half-maximal effect.",
  "data": [
    {"test": "Cellular viability qHTS for adrenocortical cancer (ACC) cell line NCI-H295R (AID 1963990); also: nearly all actives have a fitted effect of over 60% in size", "conditions": "CellTiter-Glo ATP luminescence, 48 h; series mostly up to 46.1 µM", "outline": "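Luminescent ATP read-out (CellTiter-Glo, 20 min RT) after 48 h drug exposure of NCI-H295R cells; a titration up to 46 uM final. Data normalized to doxorubicin (100% inhibition) and DMSO (0%); 4-parameter fit gives IC50, max response.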", "values": [
      {"smiles": "CC(C)=CCN1CC[C@@]2(C)c3cc(O)ccc3C[C@@H]1[C@@H]2C", "Potency": "31.6 µM (active)"},
      {"smiles": "CC(O)(CS(=O)(=O)c1ccc(F)cc1)C(=O)Nc1ccc(C#N)c(C(F)(F)F)c1", "note": "(stereo not given)", "Potency": "inactive"},
      {"smiles": "C#C[C@]1(O)CC[C@H]2[C@@H]3CCC4=CC(=O)CC[C@]4(C)[C@H]3CC[C@@]21C", "Potency": "inactive"},
      {"smiles": "CCN(CCO)CCn1c(Cc2ccccc2)nc2c1c(=O)n(C)c(=O)n2C", "Potency": "inactive"},
      {"smiles": "CC[C@]1(O)CC[C@H]2[C@@H]3CCC4=CCCC[C@@H]4[C@H]3CC[C@@]21C", "Potency": "2.91 µM (active)"},
      {"smiles": "CC(C)=CCOc1c2occc2cc2ccc(=O)oc12", "Potency": "inactive"},
      {"smiles": "Clc1ccc(CSC(Cn2ccnc2)c2ccc(Cl)cc2Cl)cc1", "note": "(stereo not given)", "Potency": "4.11 µM (active)"},
      {"smiles": "CN1C(=O)CN=C(c2ccccc2)c2cc(Cl)ccc21", "Potency": "inactive"},
      {"smiles": "C[C@H]1[C@H](O)[C@@H](C)/C=C/C=C/CC/C=C/C=C/C=C/C=C/[C@H](O[C@@H]2O[C@H](C)[C@@H](O)[C@H](N)[C@@H]2O)C[C@@H]2O[C@](O)(C[C@@H](O)[C@H](O)CC[C@@H](O)C[C@@H](O)C[C@@H](O)CC(=O)O[C@H]1C)C[C@H](O)[C@H]2C(=O)O", "Potency": "inactive"},
      {"smiles": "COC(=O)[C@]12CCC(C)(C)C[C@H]1[C@H]1C(=O)C=C3[C@@]4(C)C=C(C#N)C(=O)C(C)(C)[C@@H]4CC[C@@]3(C)[C@]1(C)CC2", "Potency": "3.98 µM (active)"}
    ]}
  ]
}
